# Laboratory results from PMC8384837, “Expanding the binding specificity for RNA recognition by a PUF domain”.
# Legend:
# Test in all cases: yeast three-hybrid, YBZ-1, SC-Leu-His + 0.5 mM 3-AT, 4 days
# Conditions in all cases: tags: N-Gal4 AD-HA kept; label: inside an RPR1-promoter hybrid RNA with tandem MS2 sites; ssRNA
# PUM1 PUF domain R7-RSS = PUM1 PUF domain R7-RSS (Homo sapiens, UniProt Q14671 828-1176, S1079R;N1080S;E1083S)
# Outline: (§1)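 Pumilio-1 PUF domain libraries, randomized at the three base-contacting residues of each repeat, were co-expressed with matching RNA elements from a centromeric plasmid in strain YBZ-1, which carries a LexA–MS2 coat fusion and a HIS3 reporter. Transformants grew for four days on SC-Leu (input) or on SC-Leu-His + 0.5 mM 3-AT (selection), and the repeat regions were PCR-amplified and Illumina-sequenced. The interaction score is the log change in variant frequency from input to selection. That logarithm is base 2, with a pseudocount of 1 where a variant was absent.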
# PUM1 PUF domain R3-LRG = PUM1 PUF domain R3-LRG (Homo sapiens, UniProt Q14671 828-1176, C935L;Q939G)
# Outline: as §1
# PUM1 PUF domain R4-SPI = PUM1 PUF domain R4-SPI (Homo sapiens, UniProt Q14671 828-1176, N971S;H972P;Q975I)
# Outline: as §1
# PUM1 PUF domain R4-GNG = PUM1 PUF domain R4-GNG (Homo sapiens, UniProt Q14671 828-1176, N971G;H972N;Q975G)
# Outline: as §1
# PUM1 PUF domain R4-GRR = PUM1 PUF domain R4-GRR (Homo sapiens, UniProt Q14671 828-1176, N971G;H972R;Q975R)
# Outline: as §1
# PUM1 PUF domain R1-GKR = PUM1 PUF domain R1-GKR (Homo sapiens, UniProt Q14671 828-1176, S863G;R864K;Q867R)
# Outline: as §1
# PUM1 PUF domain R1-KDT = PUM1 PUF domain R1-KDT (Homo sapiens, UniProt Q14671 828-1176, S863K;R864D;Q867T)
# Outline: as §1
# PUM1 PUF domain R2-GWW = PUM1 PUF domain R2-GWW (Homo sapiens, UniProt Q14671 828-1176, N899G;Y900W;Q903W)
# Outline: as §1
# PUM1 PUF domain R2-VYE = PUM1 PUF domain R2-VYE (Homo sapiens, UniProt Q14671 828-1176, N899V;Q903E)
# Outline: as §1
# PUM1 PUF domain R2-PVM = PUM1 PUF domain R2-PVM (Homo sapiens, UniProt Q14671 828-1176, N899P;Y900V;Q903M)
# Outline: as §1
# PUM1 PUF domain R1-KSA = PUM1 PUF domain R1-KSA (Homo sapiens, UniProt Q14671 828-1176, S863K;R864S;Q867A)
# Outline: as §1
# PUM1 PUF domain R4-WAK = PUM1 PUF domain R4-WAK (Homo sapiens, UniProt Q14671 828-1176, N971W;H972A;Q975K)
# Outline: as §1
# PUM1 PUF domain R4-QWP = PUM1 PUF domain R4-QWP (Homo sapiens, UniProt Q14671 828-1176, N971Q;H972W;Q975P)
# Outline: as §1
# PUM1 PUF domain R5-SVT = PUM1 PUF domain R5-SVT (Homo sapiens, UniProt Q14671 828-1176, C1007S;R1008V;Q1011T)
# Outline: as §1
# PUM1 PUF domain R5-HRS = PUM1 PUF domain R5-HRS (Homo sapiens, UniProt Q14671 828-1176, C1007H;Q1011S)
# Outline: as §1
# PUM1 PUF domain R5-GRR = PUM1 PUF domain R5-GRR (Homo sapiens, UniProt Q14671 828-1176, C1007G;Q1011R)
# Outline: as §1
# PUM1 PUF domain R3-DHR = PUM1 PUF domain R3-DHR (Homo sapiens, UniProt Q14671 828-1176, C935D;R936H;Q939R)
# Outline: as §1
# PUM1 PUF domain R3-SRH = PUM1 PUF domain R3-SRH (Homo sapiens, UniProt Q14671 828-1176, C935S;Q939H)
# Outline: as §1
# PUM1 PUF domain R3-VRD = PUM1 PUF domain R3-VRD (Homo sapiens, UniProt Q14671 828-1176, C935V;Q939D)
# Outline: as §1
# PUM1 PUF domain R8-KYW = PUM1 PUF domain R8-KYW (Homo sapiens, UniProt Q14671 828-1176, N1122K;Q1126W)
# Outline: as §1
# PUM1 PUF domain R5-HRS, sequence (Q14671 828-1176 C1007H/Q1011S): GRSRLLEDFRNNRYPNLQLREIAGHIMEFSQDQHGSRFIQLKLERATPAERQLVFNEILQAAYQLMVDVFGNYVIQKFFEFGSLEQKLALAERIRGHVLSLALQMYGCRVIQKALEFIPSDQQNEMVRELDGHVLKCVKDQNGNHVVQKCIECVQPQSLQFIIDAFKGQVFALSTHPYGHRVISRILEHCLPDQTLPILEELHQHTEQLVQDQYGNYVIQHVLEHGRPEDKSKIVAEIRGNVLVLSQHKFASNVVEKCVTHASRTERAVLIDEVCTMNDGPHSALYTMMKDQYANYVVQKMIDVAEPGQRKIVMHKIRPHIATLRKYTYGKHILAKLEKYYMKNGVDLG
# PUM1 PUF domain R4-GNG, sequence (Q14671 828-1176 N971G/H972N/Q975G): as the sequence (Q14671 828-1176 C1007H/Q1011S) above, with N144G, H145N, Q148G, H180C, S184Q counted along it
sequence,measurement,setting,value
GGCUAGAACUAGUGGAUCCCCCGGCGCCCGGCGGCUCGAGCCCGGGUAAGUUUAAAUAGUCUGCAUGCCGCCGGGCGCCAUGCCUGCAGGUCGACUCUAGAAAACAUG,binding signal,PUM1 PUF domain R7-RSS,2.76 log2 enrichment (interaction score)
GGCUAGAACUAGUGGAUCCCCCGGCGCCCGGCGGCUCGAGCCCGGGUAAGUGUAAGUAGUCUGCAUGCCGCCGGGCGCCAUGCCUGCAGGUCGACUCUAGAAAACAUG,binding signal,PUM1 PUF domain R3-LRG,3.85 log2 enrichment (interaction score)
GGCUAGAACUAGUGGAUCCCCCGGCGCCCGGCGGCUCGAGCCCGGGUAAGUGUACAUAGUCUGCAUGCCGCCGGGCGCCAUGCCUGCAGGUCGACUCUAGAAAACAUG,binding signal,PUM1 PUF domain R4-SPI,0.54 log2 enrichment (interaction score)
same,binding signal,PUM1 PUF domain R4-GNG,2.39 log2 enrichment (interaction score)
same,binding signal,PUM1 PUF domain R4-GRR,2.98 log2 enrichment (interaction score)
GGCUAGAACUAGUGGAUCCCCCGGCGCCCGGCGGCUCGAGCCCGGGUAAGUGUAAAUUGUCUGCAUGCCGCCGGGCGCCAUGCCUGCAGGUCGACUCUAGAAAACAUG,binding signal,PUM1 PUF domain R1-GKR,3.4 log2 enrichment (interaction score)
same,binding signal,PUM1 PUF domain R1-KDT,5.43 log2 enrichment (interaction score)
GGCUAGAACUAGUGGAUCCCCCGGCGCCCGGCGGCUCGAGCCCGGGUAAGUGUAAAAAGUCUGCAUGCCGCCGGGCGCCAUGCCUGCAGGUCGACUCUAGAAAACAUG,binding signal,PUM1 PUF domain R2-GWW,4.69 log2 enrichment (interaction score)
same,binding signal,PUM1 PUF domain R2-VYE,2.23 log2 enrichment (interaction score)
GGCUAGAACUAGUGGAUCCCCCGGCGCCCGGCGGCUCGAGCCCGGGUAAGUGUAAAGAGUCUGCAUGCCGCCGGGCGCCAUGCCUGCAGGUCGACUCUAGAAAACAUG,binding signal,PUM1 PUF domain R2-GWW,0.92 log2 enrichment (interaction score)
same,binding signal,PUM1 PUF domain R2-PVM,2.58 log2 enrichment (interaction score)
GGCUAGAACUAGUGGAUCCCCCGGCGCCCGGCGGCUCGAGCCCGGGUAAGUGUAAAUCGUCUGCAUGCCGCCGGGCGCCAUGCCUGCAGGUCGACUCUAGAAAACAUG,binding signal,PUM1 PUF domain R1-KSA,3.27 log2 enrichment (interaction score)
same,binding signal,PUM1 PUF domain R1-GKR,3.4 log2 enrichment (interaction score)
same,binding signal,PUM1 PUF domain R1-KDT,0.73 log2 enrichment (interaction score)
GGCUAGAACUAGUGGAUCCCCCGGCGCCCGGCGGCUCGAGCCCGGGUAAGUGUAUAUAGUCUGCAUGCCGCCGGGCGCCAUGCCUGCAGGUCGACUCUAGAAAACAUG,binding signal,PUM1 PUF domain R4-SPI,2.21 log2 enrichment (interaction score)
same,binding signal,PUM1 PUF domain R4-GNG,3.28 log2 enrichment (interaction score)
same,binding signal,PUM1 PUF domain R4-WAK,2.71 log2 enrichment (interaction score)
same,binding signal,PUM1 PUF domain R4-QWP,5.65 log2 enrichment (interaction score)
GGCUAGAACUAGUGGAUCCCCCGGCGCCCGGCGGCUCGAGCCCGGGUAAGUGUGAAUAGUCUGCAUGCCGCCGGGCGCCAUGCCUGCAGGUCGACUCUAGAAAACAUG,binding signal,PUM1 PUF domain R5-SVT,3.92 log2 enrichment (interaction score)
same,binding signal,PUM1 PUF domain R5-HRS,0.46 log2 enrichment (interaction score)
GGCUAGAACUAGUGGAUCCCCCGGCGCCCGGCGGCUCGAGCCCGGGUAAGUGUAAUUAGUCUGCAUGCCGCCGGGCGCCAUGCCUGCAGGUCGACUCUAGAAAACAUG,binding signal,PUM1 PUF domain R3-LRG,0.54 log2 enrichment (interaction score)
GGCUAGAACUAGUGGAUCCCCCGGCGCCCGGCGGCUCGAGCCCGGGUAAGUGUCAAUAGUCUGCAUGCCGCCGGGCGCCAUGCCUGCAGGUCGACUCUAGAAAACAUG,binding signal,PUM1 PUF domain R5-HRS,2.88 log2 enrichment (interaction score)
same,binding signal,PUM1 PUF domain R5-GRR,5.4 log2 enrichment (interaction score)
GGCUAGAACUAGUGGAUCCCCCGGCGCCCGGCGGCUCGAGCCCGGGUAAGUGUUAAUAGUCUGCAUGCCGCCGGGCGCCAUGCCUGCAGGUCGACUCUAGAAAACAUG,binding signal,PUM1 PUF domain R5-HRS,4.01 log2 enrichment (interaction score)
same,binding signal,PUM1 PUF domain R5-GRR,0.43 log2 enrichment (interaction score)
GGCUAGAACUAGUGGAUCCCCCGGCGCCCGGCGGCUCGAGCCCGGGUAAGUGUAAAUAGUCUGCAUGCCGCCGGGCGCCAUGCCUGCAGGUCGACUCUAGAAAACAUG,binding signal,PUM1 PUF domain R4-GNG,1.49 log2 enrichment (interaction score)
same,binding signal,PUM1 PUF domain R3-DHR,3.23 log2 enrichment (interaction score)
same,binding signal,PUM1 PUF domain R3-SRH,4.37 log2 enrichment (interaction score)
same,binding signal,PUM1 PUF domain R5-GRR,0.47 log2 enrichment (interaction score)
same,binding signal,PUM1 PUF domain R3-VRD,4.68 log2 enrichment (interaction score)
same,binding signal,PUM1 PUF domain R8-KYW,5.55 log2 enrichment (interaction score)
GGCUAGAACUAGUGGAUCCCCCGGCGCCCGGCGGCUCGAGCCCGGGUAAGUCUAAAUAGUCUGCAUGCCGCCGGGCGCCAUGCCUGCAGGUCGACUCUAGAAAACAUG,binding signal,PUM1 PUF domain R7-RSS,1.34 log2 enrichment (interaction score)
